Test results: PubChem BioAssay AID1159580 (chemical genetic matrix, 2015)
Where “and” joins values, the source holds several entries; their conditions need not be identical. Identical values can stand only once. In all, about 5,500 compounds went through this assay and about 2,000 (36%) were called active. Inconclusive results (about 18%) are left out. Cut-off read from the data, not from the text of the source: active = normalized growth mostly below about 0.91 (no sharp cut-off); inconclusive = no clear call, values can overlap the other calls; inactive = mostly above about 0.92. This is one part of the list.

Assay: chemical genetic growth profiling, strain panel (AID 1159580);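 note: tested at 20 µM; growth read once vehicle control cultures reached saturation at 30 °C; 1 = growth at the plate median or of vehicle wells; lower values mean less growth of the strain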
Conditions: S. cerevisiae deletion strains, growth OD

Measured: normalized growth

CC(=O)OCC1=C(C(=O)O)N2C(=O)[C@@H](NC(=O)CCCC(N)C(=O)O)C2SC1 (some centres not stated)
inactive: locus YAL013W, strain DEP1, active compounds read low 1.02 | locus YAL021C, strain ccr4, active compounds read low 1.01 | locus YAL026C, strain drs2, active compounds read low 1.01 | locus YAL030W, strain snc1, active compounds read low 0.998 | locus YBL061C, strain skt5, active compounds read low 0.997 | locus YBR009C, strain hhf1, active compounds read low 1.02 | locus YBR021W, strain FUR4, active compounds read low 0.998 | locus YBR023C, strain chs3, active compounds read low 0.987 | locus YBR171W, strain sec66, active compounds read low 1 | locus YBR229C, strain ROT2, active compounds read low 1 | locus YBR231C, strain swc5, active compounds read low 0.992 | locus YBR279W, strain paf1, active compounds read low 0.989 | locus YCL011C, strain gbp2, active compounds read low 1 | locus YCL016C, strain dcc1, active compounds read low 0.988 | locus YCL029C, strain bik1, active compounds read low 1.02 | locus YCL061C, strain MRC1, active compounds read low 0.997 | locus YCL069W, strain vba3, active compounds read low 0.997 | locus YCR088W, strain abp1, active compounds read low 0.998 | locus YDL005C, strain med2, active compounds read low 0.992 | locus YDL035C, strain GPR1, active compounds read low 1.03 | locus YDL040C, strain nat1, active compounds read low 0.99 | locus YDL074C, strain BRE1, active compounds read low 1 | locus YDL101C, strain DUN1, active compounds read low 1.01 | locus YDL134C, strain PPH21, active compounds read low 1.01 | locus YDL185W, strain tfp1, active compounds read low 1 | locus YDL192W, strain arf1, active compounds read low 1.01 | locus YDR001C, strain nth1, active compounds read low 0.99 | locus YDR069C, strain doa4, active compounds read low 1.01 | locus YDR101C, strain arx1, active compounds read low 1 | locus YDR137W, strain rgp1, active compounds read low 0.985 | locus YDR150W, strain NUM1, active compounds read low 1.02 | locus YDR159W, strain sac3, active compounds read low 1.01 | locus YDR162C, strain NBP2, active compounds read low 1.02 | locus YDR195W, strain ref2 0.963 | locus YDR297W, strain sur2, active compounds read low 0.999 | locus YDR318W, strain mcm21, active compounds read low 1.05 | locus YDR334W, strain swr1, active compounds read low 0.996 | locus YDR335W, strain msn5, active compounds read low 0.992 | locus YDR388W, active compounds read low 0.986 | locus YDR392W, strain spt3, active compounds read low 0.942 | locus YDR502C, strain sam2, active compounds read low 1.04 | locus YEL003W, strain gim4, active compounds read low 0.994 | locus YEL037C, strain rad23, active compounds read low 0.99 | locus YEL061C, strain CIN8 (second series), active compounds read low 0.991 | locus YEL061C, strain CIN8, active compounds read low 1.01 | locus YER015W, strain faa2, active compounds read low 0.993 | locus YER016W, strain bim1, active compounds read low 0.999 | locus YER110C, active compounds read low 0.994 | locus YER111C, strain swi4, active compounds read low 0.995 | locus YER155C, strain BEM2 (second series), active compounds read low 1 | locus YER155C, strain BEM2, active compounds read low 1 | locus YER167W, strain BCK2, active compounds read low 1.03 | locus YFR010W, strain ubp6, active compounds read low 1.01 | locus YGL078C, strain dbp3, active compounds read low 1.01 | locus YGL086W, strain mad1, active compounds read low 1.04 | locus YGL167C, strain pmr1, active compounds read low 0.992 | locus YGL173C, strain kem1, active compounds read low 1.01 | locus YGL227W, strain vid30, active compounds read low 0.994 | locus YGL240W, strain doc1, active compounds read low 0.998 | locus YGL248W, strain PDE1, active compounds read low 1 | locus YGL253W, strain hxk2, active compounds read low 0.982 | locus YGR078C, strain PAC10, active compounds read low 1.01 | locus YGR135W, strain pre9, active compounds read low 1.06 | locus YGR229C, strain SMI1, active compounds read low 1.01 | locus YGR252W, strain gcn5, active compounds read low 1.04 | locus YHR013C, strain ard1, active compounds read low 1.09 | locus YHR027C, strain rpn1, active compounds read low 0.99 | locus YHR030C, strain SLT2, active compounds read low 1.01 and 0.982 | locus YHR079C, strain IRE1 (second series), active compounds read low 0.999 | locus YHR079C, strain IRE1, active compounds read low 0.988 | locus YHR094C, strain hxt1, active compounds read low 0.991 | locus YHR129C, strain ARP1, active compounds read low 1 | locus YHR142W, strain chs7, active compounds read low 0.994 | locus YHR200W, strain rpn10, active compounds read low 1.02 | locus YIL066C, strain RNR3, active compounds read low 1.04 | locus YIL073C, strain SPO22, active compounds read low 1.25 | locus YIL125W, strain kgd1, active compounds read low 1 | locus YIR030C, strain dcg1, active compounds read low 1 | locus YJL092W, strain hpr5, active compounds read low 0.993 | locus YJL095W, strain BCK1 (second series), active compounds read low 0.99 | locus YJL095W, strain BCK1, active compounds read low 1.01 | locus YJL115W, strain asf1, active compounds read low 0.985 | locus YJL129C, strain trk1, active compounds read low 1 | locus YJL134W, strain LCB3, active compounds read low 1 | locus YJL154C, strain vps35, active compounds read low 0.986 | locus YJL164C, strain tpk1, active compounds read low 1.01 | locus YJL166W, strain qcr8, active compounds read low 0.989 | locus YJL168C, strain set2, active compounds read low 0.996 | locus YJL187C, strain SWE1 (second series), active compounds read low 1.03 | locus YJL187C, strain SWE1, active compounds read low 0.994 | locus YJR043C, strain POL32, active compounds read low 1.01 | locus YJR066W, strain TOR1, active compounds read low 0.942
